Experimental data: PubChem BioAssay (NCATS)
Activity calls are given as the source filed them.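 How the source made its calls: active means calcium activation more than 3 SD above the typical response in the agonist read; inactive means the rest.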

What follows are compounds tested against Thyrotropin-releasing hormone receptor (Homo sapiens) (UniProt P34981) (assay: qHTS for Small Molecule Agonists and Allosteric Enhancers of Human TRH Receptor: Validation Screen for Agonists (AID 493127;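 further: intracellular calcium rise by fluo-8 fluorescence before TRH EC20 addition; 0% is about no effect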)). Conditions: TRH receptor agonist cell assay; at 2 µM; stronger effect = higher value.
Sequence of Thyrotropin-releasing hormone receptor (Homo sapiens) (P34981 whole entry, looked up): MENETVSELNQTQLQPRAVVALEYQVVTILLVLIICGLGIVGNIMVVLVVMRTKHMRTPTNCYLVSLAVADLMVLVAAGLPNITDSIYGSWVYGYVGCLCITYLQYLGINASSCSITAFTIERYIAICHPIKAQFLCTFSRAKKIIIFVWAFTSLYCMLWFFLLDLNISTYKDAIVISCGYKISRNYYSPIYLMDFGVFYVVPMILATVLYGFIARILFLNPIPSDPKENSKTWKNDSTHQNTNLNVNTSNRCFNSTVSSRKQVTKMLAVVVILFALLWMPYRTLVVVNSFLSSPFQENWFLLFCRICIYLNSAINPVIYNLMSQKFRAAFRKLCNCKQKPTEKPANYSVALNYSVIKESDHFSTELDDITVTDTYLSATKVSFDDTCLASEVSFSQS
Source text: NIH Chemical Genomics Center [NCGC]
NIH Molecular Libraries Probe Centers Network [MLPCN]
Assay Submitter (PI): Marvin Gershengorn
This project aims to identify small drug-like molecules that activate (agonists) the thyrotropin releasing hormone (TRH) receptor (TRHR) or enhance its TRH-stimulated activity (allosteric enhancers). TRHR, a drug-accessible cell surface receptor expressed in specific brain regions, and its ligand TRH have been implicated in several central nervous system disorders, including depression and anxiety. Small molecule TRHR agonists or allosteric enhancers that are metabolically stable and able to cross the blood-brain barrier might serve as probes to elucidate the roles of brain TRH receptors in animal models, and might be valuable as lead compounds for the development of drugs to treat patients with central nervous system disorders.
Upon TRHR-Gq activation in TRHR cells, intracellular calcium is released from stores in the endoplasmic reticulum. […] This validation screen measures compound-induced activation of calcium release.
For the HTS assay freshly prepared cells are plated at a density of 2000/well in 3 ul of complete DMEM medium containing 10% serum in 1536-well plates and cultured over night at 37 C in a humidified incubator with 5% CO2. The next day, 2 ul of a no wash calcium dye (ABD Bioquest) was added to the cells and plates were incubated at room temperature for 1 hour. For the assay, assay plates were loaded into the FDSS kinetic plate reader. A 10 cycle (1 second/cycle) baseline measurement is taken and then the FDSS online 1536 pintool delivers 23 nl of compound library (as well as TRH controls) to the plate. The plate is measured for kinetically at 1 cycle/sec for 180 seconds and is considered to be the agonist portion of the assay (eg, compounds which activate a positive calcium response during this portion are flagged as potential agonists). Following the 180 second read, 1 ul of either an EC20 (positive modulation assay) is delivered by an onboard pipette head. Measurements are taken kinetically for an additional 180 seconds.
TRHR FDSS Screening Protocol
1. Reagent, 3 uL 2000 cells/well 1536 TC treated Black plate in media containing 10% FCS
2. Time, 18 hours, 33.5C 5% CO2 (cells grown at 37C)
3. Reagent, 2 uL ABD fluo-8 Ca dye
4. Time, 30 min-1.5hrs hours, Room temp (6 plates/batch)
5. Detector, EX 480/EM 530C, FDSS 10 cycles baseline (1sec/cycle)
6. Compound, 23 nL of stock solution from library
7. Detector, EX 480/EM 530C, FDSS 230 cycles (1sec/cycle) Agonist mode
8. Compound, 1 ul EC20 of TRH made up in HEPES HBSS, 10 nM final
9. Detector, EX 480/EM 530C, FDSS 100 cycles (1sec/cycle) Potentiator mode
For COc1ccc(CCN(C)CCCC(C#N)(c2cc(OC)c(OC)c(OC)c2)C(C)C)cc1OC (stereo not given), the activation was 3% (inactive).
With Cc1nc2ccccn2c(=O)c1CCN1CCC(C(=O)c2ccc(F)cc2)CC1 the activation was 1.44% (inactive).
With NCCCNCCSP(=O)(O)O the activation was 0.812% (inactive).
For CN(C)CC/C=C1\c2ccccc2COc2ccccc21, the activation was 2.94% (inactive).
In the case of CCN(CC)CC(=O)Nc1c(C)cccc1C, the activation was 1.5% (inactive).
With CNC1(C)C2CCC(C2)C1(C)C (stereo not given) the activation was 0.375% (inactive).
With CCCOc1ccccc1-c1nc2n[nH]nc2c(=O)[nH]1 the activation was -3.25% (inactive).
With c1ccc2c(c1)CCCC2C1=NCCN1 (stereo not given) the activation was 1.25% (inactive).
In the case of NC/C=C/C(=O)O, the activation was 0.688% (inactive).
For C[N+](C)(C)CCOC(=O)CCC(=O)OCC[N+](C)(C)C, the activation was 0.188% (inactive).
In the case of CN(C)CCOC(=O)COc1ccc(Cl)cc1, the activation was 0.188% (inactive).
For CCCC(C(=O)OCCN(CC)CC)(c1ccccc1)c1ccccc1, the activation was -7.5% (inactive).
CCN(CC)CCNC(=O)c1cc(S(C)(=O)=O)ccc1OC was tested, and the activation was 0.0625% (inactive).
In the case of O=c1[nH]c(=O)n([C@H]2C[C@H](O)[C@@H](CO)O2)cc1Br, the activation was 1% (inactive).
O=C(O)CCCCCCCC(=O)O was tested, and the activation was -3.19% (inactive).
C#CCN(C)CCCOc1ccc(Cl)cc1Cl was tested, and the activation was -5.81% (inactive).
With COCC(=O)O[C@]1(CCN(C)CCCc2nc3ccccc3[nH]2)CCc2cc(F)ccc2[C@@H]1C(C)C the activation was 7.31% (inactive).
For CC(C(=O)O)c1ccc(CC2CCCC2=O)cc1 (stereo not given), the activation was 1.56% (inactive).
In the case of COC(=O)[C@@H](N)Cc1ccc(O)c(O)c1, the activation was 1% (inactive).
CCN1CCc2nc(N)oc2CC1 was tested, and the activation was 0.875% (inactive).
In the case of CC(C)[N+](C)(CCOC(=O)C1c2ccccc2Oc2ccccc21)C(C)C, the activation was 0.875% (inactive).
CCCN(CCC)CCc1cccc2c1CC(=O)N2 was tested, and the activation was -3.31% (inactive).
In the case of NC(N)=NC(=O)Cc1c(Cl)cccc1Cl, the activation was 1.44% (inactive).
In the case of NC(=O)c1ncn([C@@H]2O[C@H](CO)[C@@H](O)[C@H]2O)c1O, the activation was 1.12% (inactive).
In the case of CCn1ccnc1CC1COc2ccccc2O1 (stereo not given), the activation was 1.56% (inactive).
With CCOC(=O)c1cnc2c(cnn2CC)c1NN=C(C)C the activation was -4.75% (inactive).
In the case of C[n+]1cc2c3c(ccc2c2ccc4cc5c(cc4c21)OCO5)OCO3, the activation was 2.44% (inactive).
Cc1cc(C)c(/C=C2\C(=O)Nc3ccccc32)[nH]1 was tested, and the activation was 0.562% (inactive).
In the case of CC(=O)[C@]1(O)Cc2c(O)c3c(c(O)c2[C@@H](O[C@H]2C[C@H](N)[C@H](O)[C@H](C)O2)C1)C(=O)c1ccccc1C3=O, the activation was 17.9% (inactive).
In the case of CCNC(=O)N1CCN(CCCC(c2ccc(F)cc2)c2ccc(F)cc2)CC1, the activation was 6.5% (inactive).
C[C@H](CS)C(=O)N1CCC[C@H]1C(=O)O was tested, and the activation was -0.375% (inactive).
CCCN(CCC)C(=O)C(CCC(=O)O)NC(=O)c1ccccc1 (stereo not given) was tested, and the activation was 1.56% (inactive).
CCO/C([O-])=N/c1c[n+](N2CCOCC2)no1 was tested, and the activation was -0.0625% (inactive).
CC(=O)Oc1cc(C(C)C)c(OCCN(C)C)cc1C was tested, and the activation was 1.31% (inactive).
With Nc1nc(N)c2nc(-c3ccccc3)c(N)nc2n1 the activation was -0.0625% (inactive).
CN(C)C(=O)Oc1cccc([N+](C)(C)C)c1 was tested, and the activation was 0.625% (inactive).
CCOC(=O)C1=C(C)NC(C)=C(C(=O)OC)C1c1cccc(Cl)c1Cl (stereo not given) was tested, and the activation was 1.12% (inactive).
With Cc1scc2c1N(C(=O)CN1CCN(C)CC1)c1ccccc1NC2=O the activation was 0.5% (inactive).
NC(=O)N1c2ccccc2C=Cc2ccccc21 was tested, and the activation was 0.625% (inactive).
CCN(Cc1ccncc1)C(=O)C(CO)c1ccccc1 (stereo not given) was tested, and the activation was 0.375% (inactive).
